The text below walks through data of PubChem BioAssay (NCATS).

Test [1] is described as follows: AP1 Signaling Pathway (AID 357; active = well fitted curve in either direction with a large enough effect, not every such curve was filed as active; note: % is set by controls: 0 for no effect and ±100 for the full control effect). Conditions: ME-180 AP-1-bla reporter, EGF-induced, beta-lactamase ratio, 5 h; at 38 µM (top of the series). In short, it runs like this: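 Cells are seeded overnight, exposed to compound titrations and an EC50 level of EGF for 5 hours at 37 °C, then loaded with CCF4 dye for 2.5 hours. Beta-lactamase activity under the AP-1 element is read as a blue/green ratio.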

In test [2] the target is Cytochrome P450 1A2 (Homo sapiens) (UniProt P05177). In words: p450-cyp1a2 (AID 410; calls by dose curve; note: potency is the fitted concentration of half-maximal effect;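 for activity change, negative = inhibition: -100% = full effect of reference inhibitor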). Put shortly:
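Luminescent demethylation readout: Luciferin-ME (100uM, equal to Km) turned over by 20nM CYP1A2 for 60 min at room temperature after NADPH regeneration addition, following 10 min compound preincubation. Normalization used 57 uM furafylline as full inhibition.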

Test [3] is described as follows: NFAT Signaling Pathway (AID 444; active = well fitted curve in either direction with a large enough effect, not every such curve was filed as active;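 note: carbachol stimulus at about its EC50 of 1 µM final; % is set by controls: 0 for no effect and ±100 for the full control effect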). Conditions: Jurkat NFAT-bla M1, carbachol, beta-lactamase ratio, 5 h; at 38 µM (top of the series). Put shortly:
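Jurkat cells with NFAT-driven β-lactamase reporter and co-expressed M1 receptor, stimulated with carbachol (final 1 uM, ~EC50), compound titration, 5 h at 37 °C. CCF4 loaded 1 h at RT; 460/530 nm ratio gave %activity and AC50.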

A short description of test [4]: Stat Signaling Pathway (AID 446; active = well fitted curve in either direction with a large enough effect, not every such curve was filed as active;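 note: ME-180 cervical cancer cells given 40 pM IL-6 alongside compound; SIE-controlled beta-lactamase reporter measured as 460/530 nm FRET emission ratio; % is set by controls: 0 for no effect and ±100 for the full control effect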). Conditions: ME-180 (cervical carcinoma) SIE beta-lactamase reporter, IL-6 stimulated, 5 h; at 38 µM (top of the series). Put shortly:
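Compound effects on IL-6-induced STAT reporter activity were measured in ME-180 cells. After overnight culture, cells were co-treated with 40 pM IL-6 for 5 hrs before beta-lactamase substrate loading at room temperature.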

Test [5] has as its target Glucocorticoid receptor (Homo sapiens) (UniProt P04150). In words: GR-GFP Redistribution (AID 450;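 active = compounds whose dose series gives a full or clear partial fitted curve of increased nuclear translocation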; note: potency is the fitted concentration of half-maximal effect). Conditions: U2OS GR-GFP nuclear translocation, laser cytometry, 2 h.
Test [6] has as its target Mitogen-activated protein kinase 10 (Mus musculus) (UniProt Q61831). Kind of test: JNK3 AlphaScreen Assay (AID 530; active = well fitted curve in either direction with a large enough effect, not every such curve was filed as active;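 note: kinase came from lysate of stimulated human HepG2 cells; signal reports phosphorylation of biotinylated GST-cJun 1-79 at Ser73 with 10 µM ATP; % is set by controls: 0 for no effect and ±100 for the full control effect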). Put shortly: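 Activity was read by AlphaScreen after JNK3-containing HepG2 lysate (cytokine pre-activated) phosphorylated biotinylated GST-cJun with 10 uM ATP at room temperature. Phospho-Ser73 cJun antibody with Protein-A acceptor beads provided detection.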
On the technique in general: Bead proximity is the source of the signal in Alpha formats.

Test [7] deals with 3',5'-cyclic-AMP phosphodiesterase 4B (Homo sapiens) (UniProt Q07343). Kind of test: qHTS Assay for Inhibitors of PDE-IV (AID 607; active = well fitted activation curve with a large enough effect in the main read-out, with a control signal flat, not every such curve was filed as active; note: % of control where 0% means no effect). In short, it runs like this: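 ACTOne HEK293 cells carry a modified cAMP-gated CNG channel and express endogenous PDE4; plated 1000 cells/well, compounds up to 22.9 uM final. Membrane-potential dye fluorescence (ex 535/em 590) was read; parental cells received 10 uM forskolin + 100 uM RO 20-1724.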
Sequence of 3',5'-cyclic-AMP phosphodiesterase 4B (Homo sapiens) (Q07343 whole entry, looked up): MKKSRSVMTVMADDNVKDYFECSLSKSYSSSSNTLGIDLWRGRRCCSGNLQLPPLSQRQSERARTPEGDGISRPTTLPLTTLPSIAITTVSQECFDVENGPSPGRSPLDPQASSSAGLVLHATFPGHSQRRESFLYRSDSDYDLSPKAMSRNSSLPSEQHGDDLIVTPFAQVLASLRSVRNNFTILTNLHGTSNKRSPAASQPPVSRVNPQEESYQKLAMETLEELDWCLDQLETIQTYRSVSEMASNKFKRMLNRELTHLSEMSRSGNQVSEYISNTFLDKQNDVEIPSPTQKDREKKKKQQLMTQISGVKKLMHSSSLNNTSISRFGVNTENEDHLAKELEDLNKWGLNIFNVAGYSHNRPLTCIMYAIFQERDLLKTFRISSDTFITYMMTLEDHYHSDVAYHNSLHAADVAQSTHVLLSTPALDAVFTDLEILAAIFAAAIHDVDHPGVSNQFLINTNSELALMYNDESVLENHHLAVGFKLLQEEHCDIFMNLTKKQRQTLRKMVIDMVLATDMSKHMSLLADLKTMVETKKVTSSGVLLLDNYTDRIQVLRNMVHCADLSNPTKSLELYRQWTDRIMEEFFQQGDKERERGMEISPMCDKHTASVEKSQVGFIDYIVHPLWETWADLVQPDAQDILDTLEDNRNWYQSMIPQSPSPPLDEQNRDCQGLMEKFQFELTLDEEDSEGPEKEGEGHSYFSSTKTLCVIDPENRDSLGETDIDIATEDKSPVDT
(Quantitative high-throughput screening tests each substance at several concentrations.)

In test [8] the target is Guanine nucleotide-binding protein G(i) subunit alpha-1 (Homo sapiens) (UniProt P63096). In words: qHTS Assay for Inhibitors of RGS12 GoLoco Motif Activity (Green Fluorophore) (AID 879).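 Note: 0% = labeled peptide with Gαi1 and full inhibition = labeled peptide alone without protein; negative values mean loss of peptide binding seen as reduced polarization.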 Put shortly:
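A drop in FITC polarization marked displacement of the FITC-tagged RGS12 GoLoco peptide (10 nM) from Gαi1 (50 nM). Compounds were incubated 10 min at room temperature in Tris pH 7.5 buffer containing 150 mM NaCl, 0.1 mM GDP and 0.05% NP40; unlabeled peptide titration served as control.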

For test [9], the target named is Cytochrome P450 3A4 (Homo sapiens) (UniProt P08684). In words: qHTS Assay for Activators of Cytochrome P450 3A4 (AID 885). Note: nearly all actives have a fitted effect of over 65% in size. Put shortly: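 CYP3A4 activity: Luciferin-PPXE O-dealkylation, 25uM substrate, 200mM KPO4, RT throughout. Read-out is luciferase luminescence; higher values reflect activation.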
Sequence of Cytochrome P450 3A4 (Homo sapiens) (P08684 whole entry, looked up): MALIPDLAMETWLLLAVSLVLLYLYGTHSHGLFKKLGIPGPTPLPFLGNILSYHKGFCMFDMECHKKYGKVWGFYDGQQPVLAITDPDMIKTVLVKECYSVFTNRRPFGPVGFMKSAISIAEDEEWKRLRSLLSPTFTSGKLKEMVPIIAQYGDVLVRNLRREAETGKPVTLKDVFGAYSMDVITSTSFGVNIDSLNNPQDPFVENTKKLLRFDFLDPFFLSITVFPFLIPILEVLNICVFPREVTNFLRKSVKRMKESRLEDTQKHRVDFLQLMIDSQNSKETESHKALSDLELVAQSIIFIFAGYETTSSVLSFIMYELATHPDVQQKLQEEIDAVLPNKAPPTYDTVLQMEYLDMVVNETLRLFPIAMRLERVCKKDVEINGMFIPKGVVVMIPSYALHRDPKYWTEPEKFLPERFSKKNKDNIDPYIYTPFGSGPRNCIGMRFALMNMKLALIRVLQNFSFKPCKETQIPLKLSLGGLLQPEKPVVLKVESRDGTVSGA
The nature of test [10]: qHTS Assay for Identification of Small Molecule Agonists for Thrombopoietin (TPO) Signaling Pathway (AID 917). Note: % is set by controls: 0 for no effect and ±100 for the full control effect. In short, it runs like this: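 Stimulation at the TPO EC50 (26 pM final) was used to detect activators. Ba/F3 mouse cells bearing human TPO receptor and a luciferase reporter under the Glycoprotein IIb promoter were exposed to compounds for 24 hrs at 37 C.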
In test [11] the target is Pyruvate kinase (Leishmania mexicana) (UniProt Q27686). Kind of test: qHTS Validation Assay for Inhibitors of Leishmania Mexicana Pyruvate Kinase (AID 945).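 Note: 0% = DMSO only neutral control wells.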 In short, it runs like this: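 Eight-point qHTS titrations in triplicate, data normalized to DMSO neutral control. Reaction: 0.2 nM LmPYK E451W mutant, 0.5 mM PEP, 0.1 mM ADP, 7 mM MgCl2, pH 7.2, one hour at room temperature; luminescent ATP detection.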
Sequence of Pyruvate kinase (Leishmania mexicana) (Q27686 2-499 E452W): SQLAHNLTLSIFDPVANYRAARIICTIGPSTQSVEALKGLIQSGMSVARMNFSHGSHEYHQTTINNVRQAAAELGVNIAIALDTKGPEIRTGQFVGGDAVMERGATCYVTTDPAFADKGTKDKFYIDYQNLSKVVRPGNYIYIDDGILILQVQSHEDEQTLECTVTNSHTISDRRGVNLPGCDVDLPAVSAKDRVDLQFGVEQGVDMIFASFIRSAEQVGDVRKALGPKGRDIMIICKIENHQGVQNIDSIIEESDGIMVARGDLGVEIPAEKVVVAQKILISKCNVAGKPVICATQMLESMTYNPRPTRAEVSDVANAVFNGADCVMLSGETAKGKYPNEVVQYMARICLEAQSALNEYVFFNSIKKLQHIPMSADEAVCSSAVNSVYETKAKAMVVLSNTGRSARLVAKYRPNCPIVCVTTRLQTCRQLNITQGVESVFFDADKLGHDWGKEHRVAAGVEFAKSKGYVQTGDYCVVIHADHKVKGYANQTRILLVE

The target in test [12] is Alpha-galactosidase A (Homo sapiens) (UniProt P06280). In words: Counterscreen for Glucocerebrosidase Inhibitors: qHTS Assay for Human alpha-Galactosidase at pH 4.5 (AID 992). Note: 0% is about no effect. Put shortly: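 Citrate buffer pH 4.5, Tween-20 0.005%. Enzyme 2 nM, substrate 80 uM, 20 min RT. Stop pH 10. Fluorescence Ex 365/Em 440. AC50 by Hill fit.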
Sequence of Alpha-galactosidase A (Homo sapiens) (P06280 whole entry, looked up): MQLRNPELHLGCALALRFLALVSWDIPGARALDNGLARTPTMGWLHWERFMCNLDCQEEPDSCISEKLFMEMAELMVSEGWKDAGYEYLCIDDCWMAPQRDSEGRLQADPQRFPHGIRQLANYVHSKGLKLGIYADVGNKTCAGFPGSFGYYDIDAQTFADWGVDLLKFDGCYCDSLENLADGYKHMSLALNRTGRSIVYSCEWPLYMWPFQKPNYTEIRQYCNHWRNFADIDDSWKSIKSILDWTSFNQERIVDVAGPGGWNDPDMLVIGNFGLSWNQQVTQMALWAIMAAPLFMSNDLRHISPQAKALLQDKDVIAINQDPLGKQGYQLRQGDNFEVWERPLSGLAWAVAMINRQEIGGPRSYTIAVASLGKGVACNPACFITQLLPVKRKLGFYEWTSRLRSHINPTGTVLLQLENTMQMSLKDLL
In test [13] the target is alpha-glucosidase (Oryza sativa, rice) (UniProt Q653V4). Kind of test: Counterscreen for Glucocerebrosidase Inhibitors: qHTS Assay for Rice alpha-Glucosidase at pH 5.0 (AID 997).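 Note: 0% = full activity with enzyme and -100% = basal without enzyme.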 In short, it runs like this: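 Endpoint fluorogenic assay at pH 5.0: compounds (0.7 nM to 77 uM) titrated against 4 nM rice enzyme and 400 uM 4-MU-alpha-glucoside for 20 min at room temperature; NaOH/glycine stop, read ex 365/em 440 nm, Hill-fitted AC50.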

The nature of test [14]: qHTS Assay for Lipid Storage Modulators (AID 1519; calls by dose curve). Conditions: Drosophila S3 cells, BODIPY lipid droplet/cell ratio, laser cytometry, cells loaded with oleic acid; for activity change, negative = inhibition: at 57.5 µM (top of the series). In short, it runs like this: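 Cells seeded at 5,000 per well were treated with compounds over a concentration series and loaded with oleic acid (400 uM, as added). Lipid droplet fluorescence (488 nm excitation, 500-530 nm channel) was read by laser-scanning cytometry and normalized to 20 uM Triacsin C.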

Test [15] addresses DNA dC->dU-editing enzyme APOBEC-3G (Homo sapiens) (UniProt Q9HC16). Kind of test: qHTS for inhibitors of Vif-A3G interactions: Validation (AID 588379). Note: 0% is about no effect. In short, it runs like this:
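Yellow fluorescence (Ex 488, Em 500-530) of Vif-coexpressing HeLa A3G-eYFP cells, scanned by Acumen cytometer, reports blocked A3G degradation. Cells plated at 700/well overnight at 37 deg C before compound addition, then a further overnight compound incubation at 37 deg C.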

For test [16], the system named is Zika virus NS2B-NS3 protease. In words: Primary screen GU AMC qHTS for Zika virus inhibitors (AID 1347154).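 Note: 0% = no-inhibitor control and -100% = no-enzyme control; nearly all actives have a fitted effect of over 70% in size.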 Put shortly:
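Unlinked Zika NS2B hydrophilic domain–NS3 protease complex at 25 nM in 10 mM Tris-HCl pH 8.0, 0.01% Tween 20, with an AMC peptide substrate. Fluorescence change (340/450 nm) over 15 min at room temperature, normalized to controls, fitted to 4-parameter Hill.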

Test [17] can be described thus: Primary qHTS for small molecule stabilizers of the endoplasmic reticulum resident proteome: Secreted ER Calcium Modulated Protein (SERCaMP) assay (AID 1508630). Note: % is set by controls: 0 for no effect and ±100 for the full control effect. Put shortly: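 The SH-SY5Y reporter protocol was run at 3 concentrations up to 38.3 uM (primary) or 11 concentrations (follow-up): 16 h compound, 100 nM thapsigargin for 4 h, then extracellular luciferase luminescence.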

The target in test [18] is Glucocorticoid receptor (Homo sapiens) (UniProt P04150). Kind of test: GR-EFC Redistribution (AID 451; calls by dose curve; note: potency is the fitted concentration of half-maximal effect). Conditions: CHO-K1 GR-EFC translocation, beta-gal luminescence, 2 h. Put shortly: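 CHO-K1 cells expressing nuclear EA and GR-ED fragments of b-gal; compounds titrated up to 46 uM final, 2 h at 37 C. GR nuclear translocation read as complemented b-gal luminescence after 1 h RT detection.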
Sequence of Glucocorticoid receptor (Homo sapiens) (P04150 whole entry, looked up, the tested form may be a part): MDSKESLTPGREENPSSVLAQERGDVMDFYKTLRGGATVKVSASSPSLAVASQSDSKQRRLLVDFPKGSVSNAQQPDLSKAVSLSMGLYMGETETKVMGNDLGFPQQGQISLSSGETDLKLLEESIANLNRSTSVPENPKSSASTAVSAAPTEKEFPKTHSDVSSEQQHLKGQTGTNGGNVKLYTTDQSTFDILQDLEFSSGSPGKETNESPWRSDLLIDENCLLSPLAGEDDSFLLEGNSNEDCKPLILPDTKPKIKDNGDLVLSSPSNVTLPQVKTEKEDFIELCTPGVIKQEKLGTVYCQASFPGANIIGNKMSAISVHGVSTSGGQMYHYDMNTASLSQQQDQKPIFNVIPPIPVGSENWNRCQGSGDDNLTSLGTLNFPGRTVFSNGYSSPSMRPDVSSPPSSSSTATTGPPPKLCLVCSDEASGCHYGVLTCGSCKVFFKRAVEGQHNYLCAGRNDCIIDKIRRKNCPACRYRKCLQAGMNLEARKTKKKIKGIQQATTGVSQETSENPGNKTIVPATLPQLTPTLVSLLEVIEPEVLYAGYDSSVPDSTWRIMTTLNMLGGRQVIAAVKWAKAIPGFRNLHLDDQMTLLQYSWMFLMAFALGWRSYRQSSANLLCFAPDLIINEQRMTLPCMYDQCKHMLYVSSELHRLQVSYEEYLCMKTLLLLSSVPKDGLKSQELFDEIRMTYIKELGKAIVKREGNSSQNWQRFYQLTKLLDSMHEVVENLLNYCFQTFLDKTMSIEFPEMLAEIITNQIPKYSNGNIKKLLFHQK

Test [19] concerns the target Ubiquitin carboxyl-terminal hydrolase 1 (Homo sapiens) (UniProt O94782). In words: Inhibitors of USP1/UAF1: Pilot qHTS (AID 504865).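 Note: rhodamine fluorescence freed from ubiquitin-rhodamine substrate followed over time; top concentration of the series differs between compounds; % is set by controls: 0 for no effect and ±100 for the full control effect; nearly all actives have a fitted effect of over 35% in size.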 In short, it runs like this:
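USP1/UAF1 complex at 1 nM preincubated 15 min at room temperature with compound, then Ub-Rho substrate added at 150 nM final. Fluorescence (480/540 nm) read kinetically in 50 mM HEPES pH 7.8, 0.5 mM EDTA, 1 mM TCEP, 0.1 mg/ml BSA, 0.01% Tween-20.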

Setting [20] is: measured here: cell count channel max response.
Setting [21] is: measured here: lipid channel max response.

Where “and” joins values, the source holds several entries; their conditions need not be identical. Equal values may be shown once. Inconclusive results are not listed. Calls of active or inactive are those of the source. Unless noted, calls come from the whole dose curve; as a rule, active = well fitted curve in the direction sought with a large enough effect; inconclusive = small, poorly fitted or top-dose-only effect, or another doubt; inactive = no such curve, though single readings can be large; an effect the other way counts as inactive or inconclusive.

Sequence of DNA dC->dU-editing enzyme APOBEC-3G (Homo sapiens) (Q9HC16 whole entry, looked up): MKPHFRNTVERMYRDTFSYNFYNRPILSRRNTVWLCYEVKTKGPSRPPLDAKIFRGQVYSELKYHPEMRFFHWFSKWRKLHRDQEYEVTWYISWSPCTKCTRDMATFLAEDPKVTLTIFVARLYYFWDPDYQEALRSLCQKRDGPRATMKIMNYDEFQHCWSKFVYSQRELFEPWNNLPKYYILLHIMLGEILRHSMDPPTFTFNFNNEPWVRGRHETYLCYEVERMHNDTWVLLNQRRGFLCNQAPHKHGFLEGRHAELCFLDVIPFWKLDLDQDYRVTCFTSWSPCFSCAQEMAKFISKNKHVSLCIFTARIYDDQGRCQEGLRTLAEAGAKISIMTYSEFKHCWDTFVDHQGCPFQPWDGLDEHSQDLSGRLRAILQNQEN
Sequence of Ubiquitin carboxyl-terminal hydrolase 1 (Homo sapiens) (O94782 whole entry, looked up): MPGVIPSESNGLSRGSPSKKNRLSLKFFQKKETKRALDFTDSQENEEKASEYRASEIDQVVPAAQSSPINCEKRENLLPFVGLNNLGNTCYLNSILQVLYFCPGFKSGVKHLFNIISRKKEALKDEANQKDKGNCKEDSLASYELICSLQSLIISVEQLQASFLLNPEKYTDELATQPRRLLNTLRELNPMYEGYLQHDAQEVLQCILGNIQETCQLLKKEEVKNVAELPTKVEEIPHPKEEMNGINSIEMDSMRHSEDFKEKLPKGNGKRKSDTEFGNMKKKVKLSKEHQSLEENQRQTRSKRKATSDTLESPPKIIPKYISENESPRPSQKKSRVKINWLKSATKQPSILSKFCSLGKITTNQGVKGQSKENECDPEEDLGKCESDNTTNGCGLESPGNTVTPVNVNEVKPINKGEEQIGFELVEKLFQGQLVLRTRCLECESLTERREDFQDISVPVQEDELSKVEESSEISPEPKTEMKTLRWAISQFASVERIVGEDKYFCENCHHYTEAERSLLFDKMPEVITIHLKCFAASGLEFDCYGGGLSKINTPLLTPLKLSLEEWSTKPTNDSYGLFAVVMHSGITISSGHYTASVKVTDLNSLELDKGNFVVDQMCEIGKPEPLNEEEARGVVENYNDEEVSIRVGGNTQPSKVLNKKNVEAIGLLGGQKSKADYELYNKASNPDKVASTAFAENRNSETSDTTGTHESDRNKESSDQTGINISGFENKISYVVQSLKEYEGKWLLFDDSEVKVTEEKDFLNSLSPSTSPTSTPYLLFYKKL
Sequence of Cytochrome P450 1A2 (Homo sapiens) (P05177 whole entry, looked up): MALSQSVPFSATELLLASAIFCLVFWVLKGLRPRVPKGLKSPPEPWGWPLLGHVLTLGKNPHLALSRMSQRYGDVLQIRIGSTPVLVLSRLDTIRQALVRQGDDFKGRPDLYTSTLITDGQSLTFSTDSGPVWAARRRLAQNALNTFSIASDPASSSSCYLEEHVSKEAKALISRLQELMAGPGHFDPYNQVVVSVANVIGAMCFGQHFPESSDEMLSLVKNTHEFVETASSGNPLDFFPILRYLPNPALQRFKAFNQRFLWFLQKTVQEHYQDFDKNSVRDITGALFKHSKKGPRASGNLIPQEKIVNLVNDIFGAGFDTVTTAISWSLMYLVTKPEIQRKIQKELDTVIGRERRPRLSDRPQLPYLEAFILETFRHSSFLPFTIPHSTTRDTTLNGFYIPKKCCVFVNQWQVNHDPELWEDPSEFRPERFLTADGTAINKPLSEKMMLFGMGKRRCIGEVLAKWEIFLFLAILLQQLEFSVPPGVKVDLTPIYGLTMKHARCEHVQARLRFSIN
Sequence of Guanine nucleotide-binding protein G(i) subunit alpha-1 (Homo sapiens) (P63096 whole entry, looked up): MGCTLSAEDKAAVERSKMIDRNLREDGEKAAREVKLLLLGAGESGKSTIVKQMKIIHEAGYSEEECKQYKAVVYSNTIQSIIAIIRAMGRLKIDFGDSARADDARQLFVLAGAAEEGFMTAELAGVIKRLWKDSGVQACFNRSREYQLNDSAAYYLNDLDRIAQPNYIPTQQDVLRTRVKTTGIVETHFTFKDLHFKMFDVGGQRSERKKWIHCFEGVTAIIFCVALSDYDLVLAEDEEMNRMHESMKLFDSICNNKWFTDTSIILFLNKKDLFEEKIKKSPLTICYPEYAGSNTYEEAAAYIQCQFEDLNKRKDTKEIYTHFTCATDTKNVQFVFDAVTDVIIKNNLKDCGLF

For `S=C(S)O[C@@H]1C[C@@H]2C[C@H]1[C@@H]1CCC[C@H]21`, the activity change, negative = inhibition in [1] was 6.71% (inactive); in [3], -4.29% (inactive); in test [14], -0.164% (inactive). Also, the Potency entry in test [2], in test [6], in test [7], in [9], in test [10] and in [11] was “inactive” in each case. For the same compound, the Potency entry in [15], in test [16] and in [17] was “inactive” in each case. In [4], the activity, negative = inhibition is -20.1% (inactive). The Potency in [5] was > 46 µM (inactive). The outcome in test [8], in test [12] and in [13] was inactive. In addition, the max response in test [14] (setting [20]) was 8.79%; in test [14] (setting [21]), 9.53%.
As to `c1ccc2oc(C3=NCCN3)cc2c1`, the Potency in test [2] was 5.01 µM (active); in test [5], > 46 µM (inactive); in test [18], > 46 µM (inactive). Further, the Potency result in test [6], in [19], in test [15], in [16] and in test [17] was “inactive” throughout. For the same compound, the activity change, negative = inhibition in [14] is -5.14% (inactive). The max response in test [14] (setting [20]) is -13.1%; in [14] (setting [21]), -18.7%.
For `N[C@H](C(=O)O)[C@@H]1C[C@@H]1C(=O)O`, the Potency entry in test [2], in [6], in test [7], in test [10], in test [11] and in test [19] was “inactive” throughout. Further, the Potency entry in test [15], in [16] and in test [17] was “inactive” throughout. Further, the Potency in test [5] and in [18] was > 46 µM (inactive) in each case. Moreover, the result in test [8], in test [12] and in test [13] was inactive. The activity change, negative = inhibition in test [14] was 0.571% (inactive) and -0.444% (inactive). Besides, the max response in test [14] (setting [20]) was -21% and 5.3%; in test [14] (setting [21]), -19.5% and 5.06%.
